Assay outcomes as filed in PubChem.
Compounds with a hit are over-represented: about 1.1% of the library has one in this group of screens.
HDAC3 inhib: human HDAC3 inhibition. recombinant HDAC3, fluorogenic peptide/trypsin coupled, fluorescence. inhibition, % at 8.3 µM. 0.15% of 320,000 active. AID 2718; in the data active = inhibition above about 26%, passing the limit was not always enough; inconclusive = no clear call, values can overlap the other calls
Target sequence (O15379 whole entry, looked up): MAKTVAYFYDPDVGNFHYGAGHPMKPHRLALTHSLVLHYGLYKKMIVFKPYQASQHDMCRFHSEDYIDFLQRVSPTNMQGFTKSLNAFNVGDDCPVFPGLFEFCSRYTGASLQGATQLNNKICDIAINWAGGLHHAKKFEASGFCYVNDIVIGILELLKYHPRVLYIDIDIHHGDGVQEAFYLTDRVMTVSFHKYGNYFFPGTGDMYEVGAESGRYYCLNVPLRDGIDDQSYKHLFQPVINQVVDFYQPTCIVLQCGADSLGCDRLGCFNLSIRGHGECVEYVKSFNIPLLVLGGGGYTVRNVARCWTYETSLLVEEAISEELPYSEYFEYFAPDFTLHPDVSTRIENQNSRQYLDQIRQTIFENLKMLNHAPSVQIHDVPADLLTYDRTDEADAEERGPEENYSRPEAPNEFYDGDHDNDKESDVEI
CASP6 VEID inh: inhibitors of human caspase-6. P55212. purified caspase-6, Z-VEID-R110 cleavage fluorescence. inhibition, % at 12.5 µM. 0.53% of 350,000 active;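 active = mean inhibition across replicates at least about 35%, with every replicate also reaching that limit, limit read from the data; inconclusive = only one of the two criteria met; inactive = neither criterion met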;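 note: 0% = median of neutral control wells and 100% = no fluorescence left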
Glyco luc inh: N-linked glycosylation inhibition | D54 ERlucT glycosylation luciferase reporter, 24 h; percent of 100 nM tunicamycin response | reporter increase, % at 12.5 µM | 0.23% of 360,000 active | AID 588692;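 active = mean luciferase reporter signal, scaled so untreated is 0 and the glycosylation-blocking control 100, at or above a set limit in every replicate; inconclusive = mean reaches the limit but not every replicate does; inactive = mean below the limit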;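 note: luciferase carries N-glycosylation sites so blocking glycosylation raises the light; 0% = median of neutral control wells and 100% = median of 100 nM tunicamycin wells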
Keap1-Nrf2 PPI: Keap1-Nrf2 (human) interaction inhibition. Q14145. inhibition, % at 9.4 µM. Keap1 Kelch-Nrf2 peptide fluorescence polarization, 1536-well. AID 504523. 0.15% of 340,000 active; in the data active = inhibition above about 12%; inconclusive = no clear call, values can overlap the other calls; inactive = below about 7.3%;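 note: human Keap1 Kelch domain with fluorescein labeled Nrf2 9mer peptide probe; 0% = neutral control wells and 100% = peptide positive control; higher means more block of Keap1 binding to Nrf2 peptide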
C-LANA FP: KSHV C-LANA DNA binding inhibition | MBP-C-LANA/FAM-LBS DNA binding, fluorescence polarization | 0.078% of 340,000 active | inhibition, % at 9 µM;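 active = highest replicate inhibition at or above 60% at 9 µM, even if other replicates fall short; inactive = all replicates below 60% inhibition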;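 note: 0% = neutral control wells and 100% = 4 µM acridine orange control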
NSD2 inh: NSD2 (human) methyltransferase inhibition; O96028; NSD2 peptide methylation, AlphaScreen, 120 min; inhibition, % at 12.5 µM; 0.54% of 310,000 active; AID 743445; in the data active = inhibition above about 50%
The depositor's hits bear a star; ? = inconclusive; / = no result shown.

SMILES	HDAC3 inhib	CASP6 VEID inh	Glyco luc inh	Keap1-Nrf2 PPI	C-LANA FP	NSD2 inh
C[C@@H]1CN([C@H](C)CO)C(=O)Cc2cc(NC(=O)C3CC3)ccc2O[C@@H]1CN(C)Cc1ccc2c(c1)OCO2	/	-2.4	/	/	/	/
O=[N+]([O-])c1ccc(S(=O)(=O)N2CCC3(CC2)OCCN3S(=O)(=O)c2cccs2)cc1	-3.7	35.6*	-1.9	-1.7	0.0	11.7
CC(C)(O)c1cn([C@@H]2C[C@@H]3O[C@@H](CO)CC[C@@H]3O[C@@H]2CCc2ccc(-c3ccncc3)cc2)nn1	/	52.3*	/	/	/	/
COc1ccc(C2(CNC(=O)c3cc(OC)c(OC)c(OC)c3)CCCC2)cc1OC	/	1.3	34.6*	3.1	2.7	1.0
CC(C)NC(=O)Nc1ccc2c(c1)CC(=O)N([C@H](C)CO)C[C@H](C)[C@H](CN(C)C)O2	/	-2.9	/	/	/	/
CO[C@@H]1CN(C)C(=O)c2ccc(NS(C)(=O)=O)cc2OC[C@@H](C)N(Cc2cncnc2)C[C@@H]1C	/	1.3	/	/	/	/
COc1cccc(-c2nc3n(n2)C(c2ccc4c(c2)OCO4)C(C(N)=O)=C(C)N3)c1 (stereo unspecified)	55.9*	/	13.8	-2.5	-0.5	/
O=C(CN1C(=O)S/C(=C/C=C/c2ccccc2)C1=O)Nc1ccc(C(=O)O)cc1	3.7	27.6	-0.8	-8.8	-0.8	10.6
Cc1cc(C)n(CC(=O)NNC(=O)CC(C)c2ccccc2)n1 (stereo unspecified)	4.6	-2.0	-1.2	0.8	73.3*	-2.5
O=C(O)c1cc(NS(=O)(=O)c2ccc3ccccc3c2)ccc1O	5.3	7.4	-1.9	-1.2	-1.5	-0.3
Nc1cc(OC(=O)c2ccc(F)cc2)nn1S(=O)(=O)c1ccc(F)cc1	60.0*	-1.2	3.2	-24.3	0.0	-2.9
O=C(NCC(c1ccco1)N1CCc2ccccc21)c1cccc([N+](=O)[O-])c1 (stereo unspecified)	2.7	63.3*	2.0	-3.2	1.8	7.2
CCC(=O)N1[C@H](CO)[C@@H](c2ccccc2)C12CN(C(=O)NC1CCCC1)C2	/	4.3	/	/	/	/
C[C@@H]1CCCCO[C@H](CN(C)S(=O)(=O)c2cccs2)[C@H](C)CN([C@H](C)CO)C(=O)c2cc(NS(=O)(=O)c3ccc(Cl)cc3)ccc2O1	/	-0.9	/	/	/	/
O=C(COC(=O)c1ccc([N+](=O)[O-])s1)NCc1ccc(F)cc1	0.2	/	1.1	-5.0	2.0	-0.2
CCNc1nc(NCC)n2c(SCC(=O)Nc3ccc(C)c(C)c3)nnc2n1	/	36.5*	2.8	2.3	4.0	-3.4
O=C(O)C[C@H]1CC[C@H](NC(=O)Nc2cc(F)ccc2F)[C@H](CO)O1	/	0.1	/	/	/	/
O=C(/C=C1\SC(=O)N(CC(=O)Nc2ccc(F)cc2)C1=O)Nc1ccc(Cl)cc1	4.3	0.5	4.4	-5.4	0.2	-3.5
CN1CCN(C(=O)C2=C[C@@H](C3CC3)C[C@@H](OCCCCO)O2)CC1	/	-3.0	/	/	/	/
CCN1C(=O)CC(c2ccccc2)N(C2CCCC2)c2nc(Nc3ccc(C(=O)NC4CCN(C)CC4)cc3OC)ncc21 (stereo unspecified)	-3.9	/	59.8*	1.5	-2.1	/
COC(=O)[C@H](Cc1c[nH]c2ccccc12)NC(=O)Cc1c[nH]c2ccccc12	0.5	5.0	-1.1	0.1	0.8	2.3
CC(=O)Nc1cccc(-c2ccnc3c2CC(C)(C(=O)Nc2cccc(C(C)=O)c2)O3)c1 (stereo unspecified)	/	2.2	29.8*	/	/	0.3
O=C(CSc1cccc[n+]1[O-])Nc1cc(Cl)ccc1[N+](=O)[O-]	-1.3	-0.6	-0.2	-5.0	0.5	-1.1
Fc1c(F)c(F)c(N/N=C/c2c[nH]c3ccccc23)c(F)c1F	32.1*	/	6.4	-3.8	-1.0	-2.2
O=C1NC2=C(C(=O)CCC2)C(c2cccc([N+](=O)[O-])c2)N1 (stereo unspecified)	/	38.5*	-1.0	-1.0	0.1	-1.7
SMILES	HDAC3 inhib	CASP6 VEID inh	Glyco luc inh	Keap1-Nrf2 PPI	C-LANA FP	NSD2 inh
CCN1/C(=C/c2ccc3ccccc3[n+]2CC)C=Cc2ccccc21	7.6	/	85.2*	-16.2	-10.8	/
O=C(O)c1ccc(NC2=C(N3CCOCC3)C(=O)c3ccccc3C2=O)cc1	-10.9	/	5.7	0.8	0.8	95.4*
CC[C@@]1(c2ccccc2OC)ON(c2ccccc2C(F)(F)F)C1=O	14.1	/	43.1*	-0.3	16.2	/
O=S(=O)(NC[C@H]1N[C@@H](CO)[C@H]1c1ccc(C2=CCCC2)cc1)c1ccccc1	/	-1.4	/	/	/	/
CCN1/C(=C/c2ccc3ccccc3[n+]2CCCS(=O)(=O)[O-])C=Cc2cc(C)ccc21	11.1	4.4	-1.8	-2.2	-4.6	/
C[C@@H]1CN([C@H](C)CO)C(=O)c2cccc(NC(=O)C3CC3)c2O[C@H]1CN(C)C	/	1.4	/	/	/	/
Cn1c(=O)c2c(ncn2CC(=O)OCC(=O)c2ccc(OC(F)F)cc2OC(F)F)n(C)c1=O	/	54.6*	0.3	/	/	-1.2
